Abeta rescue: compounds reversing amyloid beta toxicity in yeast; yeast expressing A-beta42, growth rescue, OD600, 48 h; response scale: 0% DMSO, 100% iron-clioquinol control; Potency, µM (doses to about 46.1 µM), actives largely listed as activators; hit rate 0.063% among 410,000; further: nearly all actives have a fitted effect of over 55% in size
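Growth rescue measured by 600 nm absorbance after 48 h yeast culture at 30 C with compound. Values normalized between DMSO and an equimolar ferric chloride plus clioquinol control.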
TDP-43 yeast inh: inhibitors of TDP-43 toxicity in yeast; TDP-43 expressing yeast growth rescue, BacTiter-Glo, 24 h; Potency, µM (top dose mostly 46.1 µM), hits mostly activators; hit rate 1.8% among 410,000; further: nearly all actives have a fitted effect of over 50% in size
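Galactose-induced TDP-43 yeast, OD600=0.02, compound pinned; 24 hr, 30 deg C; BacTiter-Glo luminescence for growth. Inhibitors of TDP-43 toxicity read as activators.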
Mito fusion act: inhibitors of mitochondrial division or activators of mitochondrial fusion; S. cerevisiae fusion-defective mutant growth rescue, CellTiterGlo 48 h; Potency, µM (titrated, usually from 46.1 µM), actives largely listed as activators; hit rate 0.23% among 320,000; AID 485298; further: nearly all actives have a fitted effect of over 45% in size
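Compounds are tested for their ability to restore growth of mitochondrial fusion-defective yeast strains at non-permissive 37C in YPEG medium over 48 hours. Viability is quantified by luciferase luminescence.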
aSyn yeast inh: inhibitors of alpha-synuclein toxicity in yeast. Yeast expressing alpha-synuclein, growth rescue, BacTiter-Glo, 24 h. Potency, µM (highest dose often 46.1 µM), hits mostly activators. hit rate 0.14% among 370,000; further: nearly all actives have a fitted effect of over 65% in size
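Readout is rescue of growth in alpha-synuclein-expressing yeast, so inhibitors of toxicity appear as activators. Growth after 24 hr at 30 deg C in galactose medium is quantified by luminescence.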
FUS suppressor: suppressors of FUS proteinopathy in yeast | S. cerevisiae FUS-expressing, growth rescue, OD600, 24 h | Potency, µM (top dose mostly 76.6 µM), usual class: activators | hit rate 0.24% among 390,000 | AID 1347120; further: nearly all actives have a fitted effect of over 55% in size
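Toxicity suppression screen in FUS-yeast. Cells induced with 2% galactose, starting OD 0.005, treated 24hr at 30C with compounds at multiple final concentrations; growth by OD600.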
ERG Ets-DNA blk: ERG Ets/DNA interaction inhibition; P11308; fluorescence polarization, His-ERG Ets domain / labelled DNA; Potency, µM (top dose mostly 76.9 µM), actives largely listed as inhibitors; hit rate 0.028% among 370,000; AID 624246; active means well fitted inhibition curve with a large enough effect in the polarisation, with a control signal flat; inconclusive means small, poorly fitted or top-dose-only effect, or effect the other way, or a change in a side signal; inactive means no such curve, though single readings can be large or run the other way; the % refers to the polarisation;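 further: polarization taken with two DNA probes labelled with fluorescein and Texas red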
Target sequence (P11308 whole entry, looked up, the tested form may be a part): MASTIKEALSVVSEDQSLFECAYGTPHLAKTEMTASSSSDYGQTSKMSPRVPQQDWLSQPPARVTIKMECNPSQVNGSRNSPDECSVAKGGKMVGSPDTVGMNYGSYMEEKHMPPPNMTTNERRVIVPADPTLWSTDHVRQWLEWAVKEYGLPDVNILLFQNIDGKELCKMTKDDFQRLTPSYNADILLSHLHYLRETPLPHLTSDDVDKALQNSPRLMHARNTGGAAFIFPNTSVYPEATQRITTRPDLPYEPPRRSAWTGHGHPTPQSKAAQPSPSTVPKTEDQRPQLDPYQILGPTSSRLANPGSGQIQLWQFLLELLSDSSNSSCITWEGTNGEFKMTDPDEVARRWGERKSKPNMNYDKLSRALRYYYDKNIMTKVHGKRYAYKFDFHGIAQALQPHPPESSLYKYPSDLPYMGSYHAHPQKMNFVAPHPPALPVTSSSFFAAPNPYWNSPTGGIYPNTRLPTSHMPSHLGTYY
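His-tagged ERG Ets domain (1 uM in the protein solution; 300mM KCl, 50mM Tris-HCl, 1mM EDTA, 1mM DTT, pH 7.5) received compound, then a probe mix of 5 nM fluorescein-DNA and 100nM Texas-615-DNA. Fluorescence polarization was read for both dyes.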
Numbers stand for hits; [ ] = remark or other dose. The list is not random: actives were taken first. Their share in the collection is about 2.2%. Unless noted, the call rests on the fitted dose curve; in most records, active means well fitted curve in the direction sought with a large enough effect; inconclusive means small, poorly fitted or top-dose-only effect, or another doubt; inactive means no such curve, though single readings can be large; an effect the other way counts as inactive or inconclusive.

CN(CCOC(=O)CC1C=CCC1)C1CN(Cc2cn(Cc3ccccc3Cl)nn2)S(=O)(=O)C1 (configuration not stated) was read as FUS suppressor inactive.
Screening CCOc1ccc(-n2c(SCC(=O)N3CCOCC3)nc3c([nH]c4ccccc43)c2=O)cc1 returned Abeta rescue inactive, TDP-43 yeast inh inactive, aSyn yeast inh inactive, FUS suppressor inactive and ERG Ets-DNA blk inactive.
Screening Cn1nc(-c2ccccc2F)c2cc(C(=O)Nc3ccc4c(c3)OCCO4)sc21 returned Abeta rescue inactive, TDP-43 yeast inh 16µM, Mito fusion act inactive, aSyn yeast inh inactive, FUS suppressor inactive and ERG Ets-DNA blk inactive.
Screening COC(=O)[C@]12C[C@H](CC(=O)NCc3cccc4ccccc34)C(=O)N(CCc3ccc(OC)c(OC)c3)C1=C[C@H](C(C)C)O[C@@H]2C1CC1 returned FUS suppressor 13µM.
Screening C[C@H]1[C@@H](NC(=O)c2ccc(O)cc2)CC[C@@]23CCCN2C(=O)CCC[C@@H]13 returned FUS suppressor inactive.
`CC(C)c1ccc(Nc2ncnc3c2nc2n3CCCC2)cc1` gave Abeta rescue inactive, TDP-43 yeast inh 14.1µM, FUS suppressor inactive and ERG Ets-DNA blk inactive.
`COc1cc(/C=C/C(=O)N2CCC=CC2=O)cc(OC)c1OC` gave Abeta rescue inactive, TDP-43 yeast inh 22.4µM, Mito fusion act inactive, aSyn yeast inh inactive, FUS suppressor inactive and ERG Ets-DNA blk inactive.
For Cc1ccc(N2CCN(C(=O)NCc3noc4ccc(C)cc34)CC2)c(C)c1 the results were Abeta rescue inactive, TDP-43 yeast inh 20µM, FUS suppressor inconclusive and ERG Ets-DNA blk inactive.
`CC1(Cc2ccc(F)cc2)C(=O)Nc2c(Cl)ccc(Cl)c21` (configuration not stated) gave Abeta rescue inactive, TDP-43 yeast inh inactive, aSyn yeast inh 11µM and FUS suppressor inactive.
For Clc1ccc(-c2nc3ccc(Cl)cn3c2Cc2cccc(Cl)c2)cc1 the results were Abeta rescue inactive, TDP-43 yeast inh 25µM, aSyn yeast inh inactive and FUS suppressor inconclusive.
COC(=O)[C@@]12CCCN1[C@H](c1ccc(-c3ccc(Cl)c(Cl)c3)c(OC)c1)[C@H]1C(=O)N(C)C(=O)[C@H]12 was read as Abeta rescue inactive, TDP-43 yeast inh inconclusive, aSyn yeast inh inactive, FUS suppressor 35µM and ERG Ets-DNA blk inactive.
`CCOc1ccc(NC(=O)Cc2ccc(NC(=O)N3CCCCc4ccccc43)cc2)cc1` gave Abeta rescue inactive, TDP-43 yeast inh inactive, FUS suppressor inactive and ERG Ets-DNA blk inactive.
Screening COc1cccc(NC(=O)N2CCc3nc(Nc4cc(Cl)cc(Cl)c4)ncc3C2)c1 returned Abeta rescue inconclusive, TDP-43 yeast inh 16µM, aSyn yeast inh inconclusive and FUS suppressor 28µM.
For COc1ccc(OC)c(NC(=O)c2cc3c(=O)oc4ccccc4c3s2)c1 the results were Abeta rescue inactive, TDP-43 yeast inh inactive, FUS suppressor inactive and ERG Ets-DNA blk inactive.
`Cc1cccc(C(=O)NCC(=O)N2CCN(c3ccc(Cl)cc3)CC2)c1` gave Abeta rescue inactive, TDP-43 yeast inh inactive, Mito fusion act inactive, aSyn yeast inh inactive, FUS suppressor inactive and ERG Ets-DNA blk inactive.
`CCC(C)Sc1ccc([C@@H]2[C@@H]3C(=O)N(CC)C(=O)[C@@H]3[C@]3(C(=O)OC)CCCCN23)cc1OC` (some centres not stated) gave Abeta rescue inactive, TDP-43 yeast inh 35µM, aSyn yeast inh inactive, FUS suppressor inconclusive and ERG Ets-DNA blk inactive.
Screening CCC(=O)N(Cc1ccco1)c1nc(-c2ccc(OC)cc2)cs1 returned Abeta rescue inactive, TDP-43 yeast inh inactive, Mito fusion act inactive, aSyn yeast inh inactive, FUS suppressor inactive and ERG Ets-DNA blk inactive.
For CCCCc1c(C)c2cc(C)ccc2[nH]c1=O the results were Abeta rescue inactive, TDP-43 yeast inh 10µM, Mito fusion act inactive, aSyn yeast inh inactive, FUS suppressor inactive and ERG Ets-DNA blk inactive.
For O=C(OCc1ccccc1C(F)(F)F)c1ccc(Br)c(S(=O)(=O)N2CCOCC2)c1 the results were Abeta rescue inactive, TDP-43 yeast inh inactive, aSyn yeast inh inactive, FUS suppressor inactive and ERG Ets-DNA blk inactive.
For Cc1ccc2oc(=O)n(CCCOc3ccc(Cl)cc3)c2c1 the results were Abeta rescue inactive, TDP-43 yeast inh inactive, FUS suppressor inactive and ERG Ets-DNA blk inconclusive.
`Nc1cc2c(cc1Cl)-c1ccccc1C2` gave Abeta rescue inactive, TDP-43 yeast inh 13µM, aSyn yeast inh inactive and ERG Ets-DNA blk inactive.
Screening COc1ccc(C(=O)/C=C/c2ccc3c(c2)OCCO3)cc1 returned Abeta rescue inactive, TDP-43 yeast inh 20µM, Mito fusion act inactive, aSyn yeast inh inactive, FUS suppressor inactive and ERG Ets-DNA blk inactive.
For COc1ccc(-c2cn3nc(N4CCC(C(=O)Nc5ccccc5OC)CC4)sc3n2)cc1 the results were Abeta rescue inactive, TDP-43 yeast inh inactive, FUS suppressor inactive and ERG Ets-DNA blk inactive.
Screening COc1ccc(-c2cc(NC(C)=O)c3ncc(-c4cccc(C(F)(F)F)c4)n3c2)c(OC)c1 returned Abeta rescue inactive, TDP-43 yeast inh 12.6µM, aSyn yeast inh inactive and FUS suppressor inconclusive.
For CN(C)c1ccc(/C=C/c2ccc3cc(F)ccc3n2)cc1 the results were aSyn yeast inh inactive.
Cc1cc(C)c(C)c(S(=O)(=O)N2CCN(C(=S)NCC3CCCO3)CC2)c1C (configuration not stated) was read as Abeta rescue inconclusive, TDP-43 yeast inh 22µM, Mito fusion act inactive, aSyn yeast inh inactive, FUS suppressor inconclusive and ERG Ets-DNA blk inactive.
COc1ccc(Br)c(C(=O)N2CCN(S(=O)(=O)/C=C/c3ccccc3)CC2)c1 was read as Abeta rescue inactive, TDP-43 yeast inh 13µM, Mito fusion act inactive, aSyn yeast inh inactive, FUS suppressor inactive and ERG Ets-DNA blk inactive.
`Cc1nn(CCC(=O)NCc2cccc(Br)c2)c(=O)c2nn(-c3ccccc3)c(C)c12` gave Abeta rescue inactive, TDP-43 yeast inh inactive, FUS suppressor inactive and ERG Ets-DNA blk inactive.
Screening CN1C(=O)c2cc(NC(=O)Nc3ccccc3)ccc2OC[C@H]2O[C@@H](CC(=O)Nc3cc(F)ccc3F)CC[C@@H]21 returned FUS suppressor inactive.
